# Measurements as given in article PMC5540273 (PLoS ONE, 2017).
# “And” between values parts separate entries of the source, which are not always exact repeats. Equal entries are not always repeated. Where two headings read alike, the source gives them in different places.
# Key:
# MAP3K3 = settings: concentration: 1 μM, replicates: in singlicate, n = 1
# MAP3K4 = settings: concentration: 1 μM, replicates: in singlicate, n = 1
# MAP4K2 = settings: concentration: 1 μM, replicates: in singlicate, n = 1
# MAP4K3 = settings: concentration: 1 μM, replicates: in singlicate, n = 1
# MAP4K4 = settings: concentration: 1 μM, replicates: in singlicate; n = 1
# MAP4K5 = settings: concentration: 1 μM, replicates: in singlicate; n = 1
# MAPKAPK2 = settings: concentration: 1 μM, replicates: in singlicate, n = 1
# MAPKAPK5 = settings: concentration: 1 μM, replicates: in singlicate, n = 1
# MARK1 = settings: concentration: 1 μM, replicates: in singlicate; n = 1
# MARK2 = settings: concentration: 1 μM, replicates: in singlicate, n = 1
# MARK3 = settings: concentration: 1 μM, replicates: in singlicate; n = 1
# MARK4 = settings: concentration: 1 μM, replicates: in singlicate, n = 1
# MAST1 = settings: concentration: 1 μM, replicates: in singlicate, n = 1
# MEK1 = test system: T1, MEK1; settings: concentration: 1 μM, replicates: in singlicate, n = 1
# T1 construct: gene MAP2K1
# MEK2 = test system: T2, MEK2; settings: concentration: 1 μM, replicates: in singlicate, n = 1
# T2 construct: gene MAP2K2
# MEK3 = test system: T3, MEK3; settings: concentration: 1 μM, replicates: in singlicate, n = 1
# T3 construct: gene MAP2K3
# MEK4 = test system: T4, MEK4; settings: concentration: 1 μM, replicates: in singlicate, n = 1
# T4 construct: gene MAP2K4
# MEK5 = test system: T5, MEK5; settings: concentration: 1 μM, replicates: in singlicate, n = 1
# T5 construct: gene MAP2K5
# MEK6 = test system: T6, MEK6; settings: concentration: 1 μM, replicates: in singlicate; n = 1
# T6 construct: gene MAP2K6
# MELK = settings: concentration: 1 μM, replicates: in singlicate, n = 1
# 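Note: KINOMEscan kinase panel screen.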
smiles,measurement,setting,value
CSc1nn2c(=O)cc(N3CCOCC3)nc2n1Cc1cccc(Cl)c1Cl [GSK2347225],%Inh,MAP3K3,0%
same,%Inh,MAP3K4,31%
same,%Inh,MAP4K2,0%
same,%Inh,MAP4K3,42%
same,%Inh,MAP4K4,22%
same,%Inh,MAP4K5,12%
same,%Inh,MAPKAPK2,22%
same,%Inh,MAPKAPK5,0%
same,%Inh,MARK1,0%
same,%Inh,MARK2,0%
same,%Inh,MARK3,2%
same,%Inh,MARK4,3%
same,%Inh,MAST1,0%
same,%Inh,MEK1,0%
same,%Inh,MEK2,5%
same,%Inh,MEK3,0%
same,%Inh,MEK4,33%
same,%Inh,MEK5,48%
same,%Inh,MEK6,0%
same,%Inh,MELK,18%
Nc1nc(-c2cccnc2)c(-c2ccnc3ccccc23)s1 [GW684083],%Inh,MAP3K3,0%
same,%Inh,MAP3K4,0%
same,%Inh,MAP4K2,0%
same,%Inh,MAP4K3,0%
same,%Inh,MAP4K4,16%
same,%Inh,MAP4K5,0%
same,%Inh,MAPKAPK2,14%
same,%Inh,MAPKAPK5,0%
same,%Inh,MARK1,0%
same,%Inh,MARK2,0%
same,%Inh,MARK3,0%
same,%Inh,MARK4,0%
same,%Inh,MAST1,22%
same,%Inh,MEK1,0%
same,%Inh,MEK2,0%
same,%Inh,MEK3,0%
same,%Inh,MEK4,1%
same,%Inh,MEK5,70%
same,%Inh,MEK6,0%
same,%Inh,MELK,6%
CSc1ccc(NC2=C(c3ccccc3Cl)C(=O)NC2=O)cc1 [SB-342411],%Inh,MAP3K3,0%
same,%Inh,MAP3K4,30%
same,%Inh,MAP4K2,0%
same,%Inh,MAP4K3,10%
same,%Inh,MAP4K4,2%
same,%Inh,MAP4K5,6%
same,%Inh,MAPKAPK2,3%
same,%Inh,MAPKAPK5,1%
same,%Inh,MARK1,3%
same,%Inh,MARK2,0%
same,%Inh,MARK3,0%
same,%Inh,MARK4,13%
same,%Inh,MAST1,0%
same,%Inh,MEK1,14%
same,%Inh,MEK2,3%
same,%Inh,MEK3,0%
same,%Inh,MEK4,0%
same,%Inh,MEK5,5%
same,%Inh,MEK6,76%
same,%Inh,MELK,4%
COc1ccc(-c2nc3n(c2-c2ccncc2)CCC3)cc1 [SKF-104493],%Inh,MAP3K3; 1 µM,6% and 0%
same,%Inh,MAP3K4; 1 µM,28% and 3%
same,%Inh,MAP4K2; 1 µM,7% and 0%
same,%Inh,MAP4K3; 1 µM,0% and 8%
same,%Inh,MAP4K4,0%
same,%Inh,MAP4K5,0%
same,%Inh,MAPKAPK2; 1 µM,12% and 9%
same,%Inh,MAPKAPK5; 1 µM,13% and 10%
same,%Inh,MARK1,0%
same,%Inh,MARK2; 1 µM,0% and 11%
same,%Inh,MARK3,0%
same,%Inh,MARK4; 1 µM,17% and 0%
same,%Inh,MAST1; 1 µM,49% and 11%
same,%Inh,MEK1; 1 µM,0% and 12%
same,%Inh,MEK2; 1 µM,29% and 5%
same,%Inh,MEK3; 1 µM,1% and 0%
same,%Inh,MEK4; 1 µM,67% and 12%
same,%Inh,MEK5; 1 µM,24% and 0%
same,%Inh,MEK6,0%
same,%Inh,MELK; 1 µM,0% and 15%
Clc1cc(Nc2ncnc3cc[nH]c23)ccc1OCc1ccccn1,%Inh,MAP3K3,27%
same,%Inh,MAP3K4,10%
same,%Inh,MAP4K2,0%
same,%Inh,MAP4K3,0%
same,%Inh,MAP4K4,4%
same,%Inh,MAP4K5,6%
same,%Inh,MAPKAPK2,5%
same,%Inh,MAPKAPK5,0%
same,%Inh,MARK1,13%
same,%Inh,MARK2,0%
same,%Inh,MARK3,5%
same,%Inh,MARK4,4%
same,%Inh,MAST1,45%
same,%Inh,MEK1,17%
same,%Inh,MEK2,23%
same,%Inh,MEK3,19%
same,%Inh,MEK4,11%
same,%Inh,MEK5,76%
same,%Inh,MEK6,17%
same,%Inh,MELK,0%
Fc1cccc(COc2ccc(Nc3ncnc4nn5ccccc5c34)cc2Cl)c1 [GW689066],%Inh,MAP3K3,0%
same,%Inh,MAP3K4,0%
same,%Inh,MAP4K2,0%
same,%Inh,MAP4K3,0%
same,%Inh,MAP4K4,0%
same,%Inh,MAP4K5,0%
same,%Inh,MAPKAPK2,4%
same,%Inh,MAPKAPK5,0%
same,%Inh,MARK1,0%
same,%Inh,MARK2,0%
same,%Inh,MARK3,0%
same,%Inh,MARK4,0%
same,%Inh,MAST1,23%
same,%Inh,MEK1,0%
same,%Inh,MEK2,0%
same,%Inh,MEK3,0%
same,%Inh,MEK4,8%
same,%Inh,MEK5,45%
same,%Inh,MEK6,0%
same,%Inh,MELK,5%
Nc1nc(-c2ccc3c(N)n[nH]c3c2)cc(N2CCCCC2)n1 [GSK2228768],%Inh,MAP3K3,0%
same,%Inh,MAP3K4,2%
same,%Inh,MAP4K2,0%
same,%Inh,MAP4K3,0%
same,%Inh,MAP4K4,0%
same,%Inh,MAP4K5,0%
same,%Inh,MAPKAPK2,3%
same,%Inh,MAPKAPK5,0%
same,%Inh,MARK1,0%
same,%Inh,MARK2,0%
same,%Inh,MARK3,0%
same,%Inh,MARK4,0%
same,%Inh,MAST1,0%
same,%Inh,MEK1,0%
same,%Inh,MEK2,0%
same,%Inh,MEK3,2%
same,%Inh,MEK4,0%
same,%Inh,MEK5,8%
same,%Inh,MEK6,0%
same,%Inh,MELK,0%
CS(=O)(=O)CCNCc1nc(-c2ccc3ncnc(Nc4ccc(OCc5cccc(F)c5)c(Cl)c4)c3c2)cs1.Cl [GW583340],%Inh,MAP3K3,0%
same,%Inh,MAP3K4,4%
same,%Inh,MAP4K2,0%
same,%Inh,MAP4K3,0%
same,%Inh,MAP4K4,0%
same,%Inh,MAP4K5,0%
same,%Inh,MAPKAPK2,4%
same,%Inh,MAPKAPK5,0%
same,%Inh,MARK1,0%
same,%Inh,MARK2,0%
same,%Inh,MARK3,0%
same,%Inh,MARK4,0%
same,%Inh,MAST1,0%
same,%Inh,MEK1,0%
same,%Inh,MEK2,0%
same,%Inh,MEK3,0%
same,%Inh,MEK4,3%
same,%Inh,MEK5,57%
same,%Inh,MEK6,0%
same,%Inh,MELK,0%
O=C(NCCCN1CCCC1=O)c1cnc(NCc2cc(Cl)ccc2Cl)nc1NC1CCNCC1,%Inh,MAP3K3,57%
same,%Inh,MAP3K4,12%
same,%Inh,MAP4K2,0%
same,%Inh,MAP4K3,16%
same,%Inh,MAP4K4,0%
same,%Inh,MAP4K5,19%
same,%Inh,MAPKAPK2,0%
same,%Inh,MAPKAPK5,0%
same,%Inh,MARK1,0%
same,%Inh,MARK2,0%
same,%Inh,MARK3,0%
same,%Inh,MARK4,0%
same,%Inh,MAST1,0%
same,%Inh,MEK1,0%
same,%Inh,MEK2,3%
same,%Inh,MEK3,0%
same,%Inh,MEK4,0%
same,%Inh,MEK5,0%
same,%Inh,MEK6,0%
same,%Inh,MELK,0%
CCn1c(-c2ccncc2)nc2cnccc21 [SB-735216],%Inh,MAP3K3,10%
same,%Inh,MAP3K4,23%
same,%Inh,MAP4K2,12%
same,%Inh,MAP4K3,0%
same,%Inh,MAP4K4,1%
same,%Inh,MAP4K5,0%
same,%Inh,MAPKAPK2,16%
same,%Inh,MAPKAPK5,29%
same,%Inh,MARK1,16%
same,%Inh,MARK2,100%
same,%Inh,MARK3,96.1%
same,%Inh,MARK4,8%
same,%Inh,MAST1,37%
same,%Inh,MEK1,5%
same,%Inh,MEK2,11%
same,%Inh,MEK3,34%
same,%Inh,MEK4,7%
same,%Inh,MEK5,25%
same,%Inh,MEK6,0%
same,%Inh,MELK,0%
